ALOX12 inh = inhibitors of human 12S-lipoxygenase ALOX12 | P18054 | purified 12hLO, xylenol orange hydroperoxide absorbance | Potency, µM (series often up to 108 µM), for inactives: at the highest dose activity change, negative = inhibition, actives largely listed as inhibitors | 1.1% of 580,000 active
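Hydroperoxide product was detected by ferrous iron/xylenol orange as the 573 to 405 nm absorbance ratio. Arachidonic acid at 40 uM (final) was turned over for 30 min at room temperature by 150 nM human 12hLO, pH 7.0 Hepes buffer, after 15 min compound preincubation.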
RORgamma inh = blocks mouse ROR gamma transcriptional activity; P51450; Drosophila S2 Gal4-RORgamma UAS-luciferase reporter, 20 h; Potency, µM (doses to about 53.6 µM), without a hit: at the highest dose activity change, negative = inhibition, hits mostly inhibitors; 5.4% of 310,000 active; AID 2551; further: nearly all actives have a fitted effect of over 60% in size
Target sequence (P51450 whole entry, looked up, the tested form may be a part): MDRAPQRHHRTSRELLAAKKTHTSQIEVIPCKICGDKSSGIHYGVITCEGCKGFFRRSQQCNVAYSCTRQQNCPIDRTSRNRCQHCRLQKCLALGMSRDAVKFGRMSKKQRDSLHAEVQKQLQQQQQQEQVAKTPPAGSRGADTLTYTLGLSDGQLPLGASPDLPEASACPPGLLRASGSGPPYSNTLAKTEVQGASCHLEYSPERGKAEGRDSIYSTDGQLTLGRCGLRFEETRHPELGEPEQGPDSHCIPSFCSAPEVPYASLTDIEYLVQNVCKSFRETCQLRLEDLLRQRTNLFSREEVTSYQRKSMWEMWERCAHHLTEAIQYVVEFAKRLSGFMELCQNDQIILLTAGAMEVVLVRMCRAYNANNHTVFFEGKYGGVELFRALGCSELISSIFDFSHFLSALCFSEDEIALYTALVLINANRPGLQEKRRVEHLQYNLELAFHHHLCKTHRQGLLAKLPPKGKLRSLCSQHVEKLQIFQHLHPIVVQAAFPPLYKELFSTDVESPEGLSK
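Using a luciferase readout, inhibitors were identified by reduced reporter activity in Drosophila cells coexpressing a copper-inducible Gal4–ROR gamma fusion and UAS-driven Photinus luciferase, incubated 20 hr after 700 uM copper sulfate.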
DT40 TDP1 CPT = DT40-hTDP1 cell growth loss with CPT | chicken DT40 Tdp1-/-;hTDP1 cells + 20 nM CPT, ATP luminescence, 48 h | AID 686979 | Potency, µM (highest dose often 46.2 µM), for the others: at the top dose activity change, negative = growth inhibition, hits mostly inhibitors | 12% of 420,000 active; further: nearly all actives have a fitted effect of over 55% in size
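Chicken DT40 Tdp1-/- cells complemented with human TDP1, 400 cells/well, exposed to compounds plus 20 nM camptothecin for at least 48 h at 37 C; viability read as ATP content by CellTiter-Glo luminescence.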
DT40 TDP1 no CPT = qHTS for Inhibitors of human tyrosyl-DNA phosphodiesterase 1 (TDP1): qHTS in cells in absence of CPT | AID 686978, 2013 | Potency, µM (highest dose often 46.2 µM), without a hit: at the highest dose activity change, negative = growth inhibition, actives largely listed as inhibitors | 15% of 420,000 active | DT40 Tdp1-/- hTDP1 cells, no CPT, ATP luminescence, 48 h; further: nearly all actives have a fitted effect of over 55% in size
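Chicken DT40 Tdp1-/- cells complemented with human TDP1, screened without camptothecin (DMSO vehicle only), 400 cells/well. Compounds pin-transferred, cells incubated at 37 °C for at least 48 hr. Growth read as ATP-dependent luminescence (CellTiter-Glo, 30 min at RT).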
Gal4-VP16 FLuc = inhibits Gal4-VP16 luciferase reporter, ROR gamma counter-screen; Potency, µM (series often up to 53.6 µM), for inactives: at the highest dose activity, negative = inhibition, most hits filed as inhibitors; Drosophila S2 Gal4-VP16 UAS-luciferase, luminescence, 20 h; 3.5% of 310,000 active;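 further: Gal4-VP16 expression switched on by copper sulfate through the metallothionein promoter; nearly all actives have a fitted effect of over 50% in size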
ELG1 repair inh = inhibitors of ELG1-dependent DNA repair in HEK293T cells. HEK293T ELG1-luciferase reporter, luminescence, 16 h; DNA damage induced by 5-fluorouridine. Potency, µM (titrated, usually from 46.1 µM), for inactives: at the top dose activity change, negative = inhibition, actives largely listed as inhibitors. 2.3% of 330,000 active. AID 504467; further: nearly all actives have a fitted effect of over 55% in size
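Cells (2,000 per well) received 5-fluorouridine plus test compound or DMSO and were incubated 16 hr at 37 °C, 5% CO2. Luciferase activity was read by luminescence 30 min after ONE-Glo addition; signal suppression marked inhibition of damage-induced ELG1 function.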
* hit, by the source's call; ? = inconclusive; . = not tested or not shown; ! = not confirmed by another sample; [ ] = dose if it differs, or a comment. Sampled rows, rich in hits. Any-hit rate of the full collection: about 15%. The call rests on the fitted dose curve; in most records, active means well fitted curve in the direction sought with a large enough effect; inconclusive means small, poorly fitted or top-dose-only effect, or another doubt; inactive means no such curve, though single readings can be large; an effect the other way counts as inactive or inconclusive. On the % scale 0 is the no-effect control and ±100 the full control effect; potency means the concentration at half of the fitted maximal effect.

SMILES	ALOX12 inh	RORgamma inh	DT40 TDP1 CPT	DT40 TDP1 no CPT	Gal4-VP16 FLuc	ELG1 repair inh
O=C(Nc1cnn(Cc2ccc(F)cc2)c1)C(c1ccccc1)c1ccccc1	0%	34%	?	21µM*	-1%	?
COc1ccc(/C=C/C(=O)C2CC2)cc1COc1cccc(C)c1C	?	18%	?	23µM*	-6%	?
CCCCn1c2ccc(F)cc2c2nnc(SCCN3CCOCC3)nc21	-9%	?	?	29µM*	-26%	-25%
CC(C)CNC(=O)NC(NC(=O)C1CCCCC1)(C(F)(F)F)C(F)(F)F	-50%	.	.	.	.	.
O=C(C#Cc1ccccc1)c1ccc([N+](=O)[O-])cc1	0%	11µM*	0.65µM*	0.92µM*	7.9µM*	-7%
C/C=C(/C)C(=O)O[C@@H]1[C@H](OC(=O)C=C(C)C)c2c(ccc3ccc(=O)oc23)OC1(C)C	16%	16%	?	?	-4%	-24%
CC(=O)c1ccc(N2CCN(C(=O)c3ccc(Cn4c(=S)[nH]c5ccc(N6CCOCC6)cc5c4=O)cc3)CC2)cc1	-1%	-8%	3.3µM*	2.6µM*	25%	?
CCN(c1ccccc1)c1ncnc2c1cnn2-c1ccc(C)cc1C	-11%	.	9.2µM*	9.2µM*	.	.
CS(=O)(=O)N1CCC2(CC1)NCCc1c2[nH]c2ccccc12	14%	.	.	.	.	.
CCC(NC(=O)c1cc(Cn2ccc3ccccc32)[nH]n1)c1ncccc1C (configuration not stated)	111%	.	.	.	.	.
FC(F)(F)c1cc(-c2ccc(Cl)cc2)nc(NCc2cccnc2)n1	12%	-38%	?	?	-11%	21µM*
CS(=O)(=O)N1CCc2cc(-c3csc(NCC4CCCO4)n3)ccc21 (configuration not stated)	23%	-29%	-25%	-27%	8%	-20%
CC(=O)C1=CCC(c2ccc(C)cc2)N(S(=O)(=O)c2ccc(Cl)cc2)C1 (configuration not stated)	-1%	.	?	16µM*	.	.
Cc1cccc(CCNC(=O)Cn2ncc3c([nH]c4ccccc43)c2=O)c1	.	-14%	-15%	19%	0%	0%
CCc1noc(C)c1C(=O)Nc1nc(-c2cc(OC)ccc2OC)cs1	-14%	.	?	21µM*	.	16µM*
Nc1ccc(O)cc1	?	?	7.7µM*	12µM*	4%	.
COC(=O)c1cc(OCc2cccc(Br)c2)cc(C(=O)OC)c1	-17%	.	.	.	.	.
COc1ccc(C(C)NC(=O)CCOc2ccc(Cl)cc2)cc1F (configuration not stated)	3%	.	.	.	.	.
COCCn1c(C)cc(C(=O)COC(=O)c2n[nH]c3ccccc23)c1C	-32%	?	-29%	23µM*	?	?
COC(=O)c1cc(CSc2nnc(-c3ccccc3)c(-c3ccccc3)n2)oc1C	445%	45%	23µM*	21µM*	-18%	21µM*
CCCCOC(=O)c1ccc(NC(=O)CSc2nc3c(c(=O)[nH]2)CCCC3)cc1	?	.	?	13µM*	.	.
CCOc1ccc(-c2noc(CSc3nnc(Cc4ccccc4)n3-c3ccc(F)cc3)n2)cc1	-2%	.	?	?	.	.

Compound activity (PubChem)
